Data on 46 compounds can be found in PubChem BioAssay AID2685 (National Center for Advancing Translational Sciences (NCATS), 2010).

Among all 320,000 compounds or so, about 2,100 (0.66%) were called active. Another 53% or so got no clear call; they are omitted. Calls come from the whole dose curve; as a rule, active = well fitted inhibition curve with a large enough effect in the signal ratio, with a control signal flat (not every such curve was filed as active); inconclusive = small, poorly fitted or top-dose-only effect, or effect the other way, or a change in a side signal; inactive = flat fitted curve, though single readings scatter; the % refers to the signal ratio. For the sample, actives were picked, then their nearest neighbours and some compounds at random.
Potency is the fitted concentration of half-maximal effect.

This test can be described thus: qHTS Assay for Lipid Storage Modulators in Drosophila S3 Cells.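 For cell number change: cells counted by Cell Tracker Red CMTPX staining in the red channel.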 For lipid storage change, negative = inhibition: % is set by controls: 0 for no effect and ±100 for the full control effect. To be noted: BODIPY lipid droplet fluorescence, 18-24 h, cells fed with added oleic acid; cell number change: measured here: cell count max response; series mostly up to 46.1 µM. In short, it runs like this:
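Laser-scanning cytometry quantifies lipid droplet accumulation (500–530 nm total intensity; droplet/cell object ratio) in oleic acid-fed (400 uM added) Drosophila S3 cells treated with a concentration series. 20 uM Triacsin C defined 100% inhibition.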
(In general: In qHTS, concentration-response curves come from the screen itself.)
For the compound `COc1cc2[nH]c(=O)n(Cc3ccc(C(=O)NCC4CCCO4)cc3)c(=O)c2cc1OC` (stereo not drawn), the Potency entry was “inactive” and the cell number change came out at 12.5%. `CC(=O)Nc1ccc(S(=O)(=O)N(C)CC(=O)OCC(=O)N2CCc3ccccc32)cc1`: the Potency was 20.6 µM (active) and the cell number change is -7.07%. Consider `CC(C)c1nc(SCC(=O)N2CCOCC2)c2c(=O)n(C)c(=O)n(C)c2n1`, for which the cell number change was 5.66% and the lipid storage change, negative = inhibition is 8.15% [at 9.22 µM] (inactive). With `O=C(Cn1c2ccccc2c2nc3n(c(=O)c21)CCS3)N1CCCC1`, the Potency entry is “inactive” and the cell number change is -22.8%.

For the compound `CC(=O)Nc1ccc(S(=O)(=O)NCCc2ccccc2)cc1`, the Potency result is “inactive” and the cell number change was -18.3%.

With `CCOC(=O)CSc1ccc(S(=O)(=O)N(CC)CC)cc1[N+](=O)[O-]`, the Potency entry was “inactive” and the cell number change was found to be 15.5%. As to `C=CCSc1nc(=O)n2ccccc2n1`, the Potency entry was “inactive”. The same measure, in the same setting: as for `O=C(CN1C(=O)NC2(CCCC2)C1=O)OCCOc1ccc(Cl)cc1Cl`, the entry is “inactive”. Turning to `O=C(COC(=O)c1ccc(Cl)cc1[N+](=O)[O-])NC(=O)c1ccccc1`, the Potency entry is “inactive” and the cell number change was determined as -11.4%. Turning to `Cc1ccccc1S(=O)(=O)NCC1CCCO1` (stereo not drawn), the Potency result was “inactive” and the cell number change stood at -3.81%. In the case of `O=C(NCc1ccc(N2CCCC2=O)cc1)c1ccc(F)cc1`, the Potency result was “inactive” and the cell number change is 1.24%.

With `CCOc1ccc(N(CC(=O)NCC2CCCO2)S(=O)(=O)c2ccc(OC)c(OC)c2)cc1` (stereo not drawn), the Potency result was “inactive” and the cell number change is 14.4%. Take `CN(CCNC(=O)C1CCN(S(=O)(=O)c2cnc[nH]2)CC1)Cc1ccccc1`: the Potency result was “inactive” and the cell number change is 11.4%. As to `c1ccc(CNc2nc(NCc3ccccc3)c3ccccc3n2)cc1`, the Potency is 16.4 µM (active) and the cell number change is -9.51%.

Regarding `O=C(NNC(=O)c1ccc2ccccc2n1)c1ccc(O)cc1`, the Potency entry is “inactive” and the cell number change came to -5.74%.

Consider `CN(c1ccc(C(=O)N2CCCCC2)cc1)S(=O)(=O)c1ccccc1`, for which the Potency result is “inactive” and the cell number change was -27%.

`C/C(=N\Nc1ccc([N+](=O)[O-])cc1)c1ccc2c(c1)OCO2`: the Potency result is “inactive” and the cell number change is -16.9%.

In the case of `COc1ccc([C@H]2CC(=O)C=C(c3ccc(C)c(F)c3)C2)cc1`, the Potency entry is “inactive” and the cell number change was found to be -9.27%. In the case of `CC(C)(C)OC(=O)N/N=C/c1cccc([N+](=O)[O-])c1`, the Potency result is “inactive” and the cell number change came to 14.2%. Take `Cc1ccccc1-n1c(C)n[nH]c1=S`: the Potency result is “inactive” and the cell number change was 1.24%. With `CCCCN1/C(=C/c2cccc[n+]2C)Sc2cc(NC(C)=O)ccc21`, the Potency is 1.3 µM (active) and the cell number change is 11.1%. Turning to `CCc1ccc(N2CC(C(=O)NC3CCCCC3C)CC2=O)cc1` (stereo not drawn), the Potency result was “inactive” and the cell number change is -4.76%. Consider `Cc1ccc(NC(=O)CCNS(=O)(=O)c2cccc3nonc23)cc1`, for which the Potency result was “inactive” and the cell number change is 12.6%.

Regarding `CCC(C)(C)NC(=O)C1CC(=O)N(CCc2ccc(F)cc2)C1` (stereo not drawn), the Potency is 23.1 µM (active) and the cell number change is -4.05%. On to `O=S(=O)(c1cccc2nsnc12)N1CCN(Cc2ccccc2)CC1`, for which the Potency is 6.51 µM (active) and the cell number change is 1.32%. Turning to `O=C1NC(c2ccccc2)=C(c2ccc3ccccc3n2)C(c2ccccc2)N1` (stereo not drawn), the Potency entry is “inactive” and the cell number change was -0.112%. In the case of `CC1(C)CC(NC(=O)c2cc(S(=O)(=O)N3CCOCC3)c(Cl)cc2Cl)CC(C)(C)N1`, the Potency result is “inactive” and the cell number change was -3.63%. The matching figures for `CN(C(=O)c1ccc(Cl)c(S(=O)(=O)N2CCOCC2)c1)c1ccccc1C(=O)O`: 0.82 µM (active) and -5.89%.

As to `N#CCCN1CCN(S(=O)(=O)c2ccc(S(=O)(=O)NC3CC3)cc2)CC1`, the Potency entry is “inactive” and the cell number change is 17.2%. In the case of `COC(=O)CCc1sc(Nc2ccccc2)nc1-c1ccc(OC)cc1`, the Potency result was “inactive” and the cell number change is -8.54%. As to `Nc1c(-c2ccc3c(c2)OCCO3)oc2ccccc2c1=O`, the Potency is 1.84 µM (active) and the cell number change is -8.11%. For the compound `CCS(=O)(=O)c1nc(S(=O)(=O)c2ccc(C)cc2)c(NCc2ccccn2)s1`, the Potency result was “inactive” and the cell number change is 2.5%. The matching figures for `CC1=C(C(N)=O)C(c2cccs2)n2ncnc2N1` (stereo not drawn): “inactive” and -0.857%. On to `CCC(C(=O)NCc1ccco1)N(C(=O)CNS(=O)(=O)c1ccccc1)c1ccc(F)cc1` (stereo not drawn), for which the Potency result was “inactive” and the cell number change amounted to -3.04%. With `Cn1c2c(c3ccccc31)CC/C2=N\O`, the Potency result is “inactive” and the cell number change was 17%. With `CCCn1c(NC(=O)c2ccc(C)cc2)nc2ccccc21`, the Potency result was “inactive”.

Take `CC1CCN(C(CNS(=O)(=O)c2ccccc2)c2ccccc2)CC1` (stereo not drawn): the Potency is 0.461 µM (active) and the cell number change is 12.1%. Regarding `O=C1C(Cl)=C(N2CCCC2)C(=O)N1c1ccccc1F`, the Potency is 1.46 µM (active) and the cell number change was 2.93%. Turning to `CCOC(=O)c1c2ccccc2[n+]([O-])n1CCO`, the Potency was 18.4 µM (active) and the cell number change is -10.4%.

As to `O=C(CSc1ccccc1)NCc1ccco1`, the Potency result is “inactive” and the cell number change is -1.34%. `Cc1cc(SCC(=O)Nc2cccc(S(N)(=O)=O)c2)c(C)cc1Br`: the Potency entry was “inactive” and the cell number change is 15.2%. As for `COc1ccc(C(=O)N/C(=C\c2cn(C)c3ccccc23)C(=O)N2CCN(C)CC2)cc1OC`, the Potency entry was “inactive” and the cell number change turned out to be 0.763%.

In the case of `COc1ccc(N(CC(=O)N/N=C/c2cccnc2)S(=O)(=O)c2ccc(C)cc2)cc1OC`, the Potency entry was “inactive” and the cell number change is -15.9%. Turning to `CC12CC(c3ccccc3O1)C(C(=O)N1CCOCC1)C(=O)N2` (stereo not drawn), the Potency result was “inactive” and the cell number change is -1.42%. With `CCN(CC)c1ccc(/C=C(\C#N)C(=O)c2ccc(Br)cc2)cc1`, the Potency is 25.9 µM (active).

For `O=CN1CCN(C(=O)C(=O)c2cn(CC(=O)N3CCCCC3)c3ccccc23)CC1`, the Potency entry was “inactive” and the cell number change is 4.31%.
